Source: PubChem BioAssay
AMA1-RON2 inh – AMA1-RON2 (P. falciparum) interaction inhibition | actives 0.2% (n = 360,000) | Potency, µM (titrated, usually from 58.2 µM), inactives show at the highest dose activity change, negative = inhibition, most hits filed as inhibitors | AlphaScreen AMA1-biotinylated RON2 peptide binding;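 also: 0% = vehicle wells and -100% = peptide control; nearly all actives have a fitted effect of over 45% in size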
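AMA1 (3D7) with his tag at 25 nM final met compounds first, then biotinylated RON2 peptide at 25 nM; detection used donor plus acceptor beads, 10 µg/mL apiece, read by AlphaScreen after 30 min at room temperature.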
AmpC inh detg – AmpC beta-lactamase inhibition with detergent present; AmpC hydrolysis of nitrocefin, absorbance 480 nm, 0.01% Triton; P00811; Potency, µM (titrated, usually from 114 µM), for inactives: at the top dose activity change, negative = inhibition, usual class: inhibitors; actives 0.041% (n = 370,000);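 also: 0% = no-compound wells and -100% = no-enzyme wells; nearly all actives have a fitted effect of over 25% in size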
Target sequence (P00811 whole entry, looked up): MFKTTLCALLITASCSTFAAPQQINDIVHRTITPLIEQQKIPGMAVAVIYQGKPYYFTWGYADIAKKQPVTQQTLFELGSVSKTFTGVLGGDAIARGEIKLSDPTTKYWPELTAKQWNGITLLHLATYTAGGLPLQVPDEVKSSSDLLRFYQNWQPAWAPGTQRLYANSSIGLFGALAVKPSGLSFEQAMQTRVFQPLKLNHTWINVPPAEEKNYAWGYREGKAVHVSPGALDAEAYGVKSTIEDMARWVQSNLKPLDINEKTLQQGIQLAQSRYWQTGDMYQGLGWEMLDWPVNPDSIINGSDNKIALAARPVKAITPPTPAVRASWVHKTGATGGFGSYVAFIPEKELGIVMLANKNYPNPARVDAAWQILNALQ
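AmpC (5.3 nM in the dispensed reagent) in 20 mM phosphate pH 7.0 with 0.01% (detergent screen) or 0.0001% Triton X-100 was preincubated with compounds for 15 min at room temperature. Nitrocefin was then added from an 800 uM solution, and hydrolysis was followed at 480 nm.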
Sm TGR block – inhibitors of Schistosoma mansoni thioredoxin glutathione reductase; purified TGR, DTNB reduction, TNB absorbance 405 nm; Potency, µM (series often up to 114 µM), for the others: at the highest dose activity change, negative = inhibition, actives largely listed as inhibitors; actives 3% (n = 360,000); also: nearly all actives have a fitted effect of over 60% in size
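First, TGR (20 nM dispensed) and NADPH were mixed with compound. Second, a 15 min room-temperature incubation followed. Third, further NADPH and then DTNB were added to start the reaction. Finally, TNB absorbance was monitored kinetically.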
RE007 growth inh – less growth of the S. pombe RE007 Vpr strain. S. pombe RE007 Vpr strain, BacTiter-Glo ATP luminescence, 24 h. Potency, µM (highest dose often 92.2 µM), for the others: at the highest dose activity change, negative = less growth, hits mostly inhibitors. actives 0.21% (n = 360,000); active = well fitted falling curve with a large enough effect; inconclusive = small, poorly fitted or top-dose-only effect; inactive = no such curve, though single readings can be large or run the other way; also: nearly all actives have a fitted effect of over 50% in size
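Fission yeast strain RE007, carrying one chromosomally integrated HIV-1 vpr copy, was seeded at OD 0.01 in PMG+AL medium with 23 nL pinned compound. After 24 h at 30 °C and 99% humidity, viability was read by BacTiter-Glo luminescence.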
AmpC inh no detg – inhibitors of E. coli AmpC beta-lactamase without detergent; P00811; AmpC nitrocefin hydrolysis, absorbance 480 nm, 0.0001% Triton; Potency, µM (doses to about 57.1 µM), without a hit: top-dose activity change, negative = inhibition, usual class: inhibitors; actives 0.52% (n = 330,000); AID 485341;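 also: plate controls were no compound for no effect and no enzyme for full effect; nearly all actives have a fitted effect of over 20% in size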
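AmpC (5.3 nM in the dispensed reagent) in 20 mM phosphate pH 7.0 with 0.01% (detergent screen) or 0.0001% Triton X-100 was preincubated with compounds for 15 min at room temperature. Nitrocefin was then added from an 800 uM solution, and hydrolysis was followed at 480 nm.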
The depositor's hits bear a star; ? = inconclusive; / = no result given; [ ] = remark or other dose. In the library only some 3.2% were active in any assay of this set; here they are far more common. Unless noted, calls follow the shape of the dose curve; as a rule, active = well fitted curve in the direction sought with a large enough effect; inconclusive = small, poorly fitted or top-dose-only effect, or another doubt; inactive = no such curve, though single readings can be large; an effect the other way counts as inactive or inconclusive. Unless noted, % is scaled to controls: 0 for no effect and ±100 for the full control effect; potency is read from the fitted curve at half-maximal effect.

SMILES	AMA1-RON2 inh	AmpC inh detg	Sm TGR block	RE007 growth inh	AmpC inh no detg
Fc1ccc(CNCCc2ccc3c(c2)OCO3)cc1	-8%	?	0%	-19%	-19%
CCOc1ccc(C(C)=O)cc1COC(=O)c1cccnc1SC	1%	1%	-3%	-4%	-1%
CCC(=O)N(CCC(c1ccco1)C(C)C)Cc1ccccc1 (stereo unspecified)	-7%	-9%	0%	-21%	38%
CC(=O)C(=Cc1ccc(O)cc1)C(C)=O	3%	-7%	45µM*	/	-27%
CCOC(=O)N1CCC(=NNS(=O)(=O)c2cccc([N+](=O)[O-])c2)CC1	3%	3%	28µM*	-13%	-23%
COc1ccc(N=Cc2c(O)c3ccccc3n2C(C)=O)cc1	0%	3%	28µM*	?	1%
O=C(Nc1cccc([N+](=O)[O-])c1)c1cc2ccccc2cc1O	44%	0%	7%	-14%	13µM*
O=C(NCc1ccco1)c1ccc2c(c1)N(Cc1cccc(Cl)c1)C(=O)c1ccccc1S2=O (stereo unspecified)	/	-6%	4%	/	/
CCOc1ccc(-n2c(=O)c3c(C)c(C)sc3n(Cc3cc(=O)n4cc(Cl)ccc4n3)c2=O)cc1	/	-8%	10%	/	/
COc1ccc(NC(=O)c2cccc([N+](=O)[O-])c2)cc1	1%	11%	6%	-11%	-32%
Cn1c(=O)c2c(nc(SCC(=O)Nc3ccc(OC(F)(F)F)cc3)n2Cc2cccc(C(F)(F)F)c2)n(C)c1=O	/	1%	-6%	/	/
COC(=O)CN1C(=O)[C@H]2[C@@H](c3ccc(C)o3)N3C(=O)CN(Cc4ccccc4)C(=O)[C@@]3(Cc3ccccc3)[C@H]2C1=O	38%	-8%	?	12%	66%
Cc1nc2[nH]c(=S)[nH]c(=O)c2nc1C	10%	/	/	2%	/
Cc1ccc2cc3cc(C(=O)N4CCN(C(=O)c5ccco5)CC4)sc3nc2c1	-1%	7%	45µM*	9%	105%
O=C(O)c1cccc(Cn2c(Cl)c(/C=N/NC(=O)c3ccco3)sc2=O)c1	39%	1%	45µM*	-14%	-4%
CCOc1ccc(NC(=O)C(=O)NCCc2ccccc2)cc1	/	10%	6%	/	/
O=C(NCc1ccccn1)C1CCCN(S(=O)(=O)c2cc(Cl)ccc2Cl)C1 (stereo unspecified)	-10%	/	/	-13%	/
O=C(NCCCN1CCCCCC1)c1cc2c(=O)oc3ccccc3c2s1	-20%	1%	50µM*	-21%	50%
Cc1nc2c(=O)[nH]c(=S)[nH]c2[nH]c1=O	28µM*	/	/	11%	/
O=C1CC(N2CCN(c3ccc(F)cc3)CC2)C(=O)N1Cc1ccc(N2CCCC2=O)cc1 (stereo unspecified)	14%	-10%	45µM*	2%	9%
CCOc1ccc(C2C(=O)N(C3CCCCC3)CC(=O)N2CCc2ccccc2)cc1OC (stereo unspecified)	/	-4%	-5%	/	/
O=C(CCN1C(=O)/C(=C/c2ccco2)SC1=S)Nc1ccc(C(=O)O)c(O)c1	-20%	-4%	?	1%	-41%
Cc1ccc2oc(=O)c3cc(C(=O)NCCCN4CCN(C)CC4)sc3c2c1	-5%	-9%	-1%	1%	-11%
CSc1sc(-c2n[nH]c(=S)n2C)c2c1C=CCC2	74%	4%	25µM*	-3%	-6%
O=C(CCn1c(=O)c2cccn2c2cccnc21)N1CCN(c2ccc(F)cc2)CC1	/	11%	4%	/	/
O=C(c1cc(-c2ccco2)nn1-c1cccc(Cl)c1)N1CCCCC1	-9%	3%	7.1µM*	16%	?
O=C(O)c1ccc(Cn2cnc3cccnc32)cc1	4%	1%	50µM*	4%	-1%
COc1ccc(NC(=O)c2cc([N+](=O)[O-])ccc2O)cc1	1%	1%	0%	6.3µM*	-28%
